Data taken from PubChem BioAssay AID485270 (The Scripps Research Institute Molecular Screening Center, 2010).
Several values for one entry are separate records, joined by “and”; a condition that tells them apart may be missing. Equal values may be shown once. About 5,800 (1.8%) of roughly 330,000 compounds were called active. This is one part of a sample in which actives are shown more often than they occur. No stated cut-off is given here; in the data, active means inhibition mostly above about 38% (no sharp cut-off); inactive means mostly below about 40%. Some structures have more than one record in an assay (separate samples or runs), and their calls can disagree.

molecular target: Orexin/Hypocretin receptor type 1 (Homo sapiens) (UniProt O43613); experiment: antagonists of human orexin 1 receptor (OX1R) (AID 485270); conditions: OX1R-expressing cells, FRET antagonist read-out; at 6.6 µM; stronger effect = higher value;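 further: 0% = agonist challenge alone and 100% = reference antagonist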
Sequence (O43613 whole entry, looked up): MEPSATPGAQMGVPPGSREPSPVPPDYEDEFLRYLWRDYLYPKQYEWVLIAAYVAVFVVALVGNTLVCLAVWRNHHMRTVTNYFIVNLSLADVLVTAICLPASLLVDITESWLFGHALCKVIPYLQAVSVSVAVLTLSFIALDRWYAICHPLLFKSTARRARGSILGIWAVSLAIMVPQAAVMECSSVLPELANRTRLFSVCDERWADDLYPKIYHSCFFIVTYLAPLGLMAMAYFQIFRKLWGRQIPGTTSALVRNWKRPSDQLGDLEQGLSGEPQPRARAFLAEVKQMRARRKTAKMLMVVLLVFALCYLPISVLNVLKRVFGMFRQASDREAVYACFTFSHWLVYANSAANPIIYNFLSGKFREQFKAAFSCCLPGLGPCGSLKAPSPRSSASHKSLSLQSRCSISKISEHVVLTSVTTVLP

Row | Compound | inhibition
1 | Cc1ccsc1C(=O)NCCc1ccco1 | 7.13% (inactive)
2 | O=C(NCCCN1CCOCC1)c1cn(-c2ccccc2)nc1-c1ccc(F)cc1 | 1.24% (inactive)
3 | Nc1nc(SCC(=O)Nc2ccc(Cl)c([N+](=O)[O-])c2)n[nH]1 | 0.57% (inactive)
4 | O=C(Nc1cccc2cccnc12)c1cccc(N2C(=O)CCC2=O)c1 | 92.7% (active)
5 | CC(=O)c1ccc(NC(=O)C2CCCN2S(=O)(=O)c2cccs2)cc1 (stereo not given) | 12% (inactive)
6 | Cc1csc(=O)n1CC(=O)Nc1ccc(S(C)(=O)=O)cc1 | 7.39% (inactive)
7 | O=C(COC(=O)c1cc(S(=O)(=O)N2CCOCC2)ccc1F)NC1CC1 | 8.42% (inactive)
8 | N#Cc1cc([N+](=O)[O-])ccc1NC(=O)COC(=O)c1cnccn1 | 30.6% (inactive)
9 | Cc1c(NC(=O)CN(C)CC(=O)Nc2ccc(F)c(F)c2F)c(=O)n(-c2ccccc2)n1C | 4.65% (inactive)
10 | CC(C)C(NC(=O)c1c(F)cccc1F)C(=O)NNC(=O)c1ccccc1 (stereo not given) | 2.8% (inactive)
11 | Cc1ccc(S(=O)(=O)NC[C@H]2O[C@@H](n3cnc4c(N)ncnc43)[C@H](O)[C@@H]2O)s1 | -6.3% (inactive)
12 | O=C(Cn1cnc2ccccc2c1=O)NNC(=O)c1ccccc1F | 6.41% (inactive)
13 | CC(=O)c1c(OCC(=O)N(C)C2CCCCC2)ccc2c(C)cc(=O)oc12 | 2.71% (inactive)
14 | CC(C)CC1NC(=O)c2cc(Cl)ccc2-n2c1nc1ccccc1c2=O (stereo not given) | 4.11% (inactive)
15 | CCCN(CC1CC1)C(=O)COC(=O)c1ccc(C)cc1O | 10.6% (inactive)
16 | Cc1cccc(NS(=O)(=O)c2ccc(C)c(C(N)=O)c2)c1 | 19.2% (inactive)
17 | Cc1ccc(C(=O)N2CCCC(c3ccccc3)=N2)cc1 | 64.4% (active)
18 | CCOC(=O)C1=C(C)NC(=O)N(C(C)=O)C1c1ccc(Cl)cc1 (stereo not given) | 12.3% (inactive)
19 | CCOC(=O)CCCCCC(=O)Nc1ccc2c(c1)CC(=O)N([C@@H](C)CO)C[C@H](C)[C@@H](CN(C)Cc1ccccc1)O2 | 0.83% (inactive)
20 | COc1cc(Cl)c(C)cc1NC(=O)CSc1nnc(CN2CCCC2)o1 | 3.58% (inactive)
21 | O=C(CN1C(=O)NC2(CCCCCCC2)C1=O)NCc1ccc(F)cc1 | 8.6% (inactive)
22 | COc1cc(C)ccc1OCC(=O)OCC(=O)c1ccc[nH]1 | 11.8% (inactive)

Row | Compound | inhibition
23 | Cc1ccccc1NC(=O)CSC(=O)c1ccccc1 | 3.63% (inactive)
24 | CSc1ccccc1OCc1cc(C(=O)N2C[C@H]3CC[C@H]2C3)no1 | 38.3% (inactive)
25 | S=c1[nH]nc(-c2cc(-c3ccccc3)n[nH]2)n1/N=C/c1c2ccccc2cc2ccccc12 | 117% (active)
26 | COC(=O)c1ccc(/C=N/NC(=O)C(=O)N2CCCCCC2)cc1 | 44.8% (inactive)
27 | COc1ccccc1N1CC(C(=O)NCCN2C(=O)S/C(=C\c3cccnc3)C2=O)CC1=O (stereo not given) | 29.4% (inactive)
28 | O=C(c1ccco1)N1CCN(C(=O)C2CCCN(S(=O)(=O)c3cccc4nsnc34)C2)CC1 (stereo not given) | 59.8% (active)
29 | O=C(Cc1ccc2c(c1)CCCC2)Nc1ccccc1Cl | 6.59% (inactive)
30 | CN(c1ccccc1)S(=O)(=O)c1cc(C(=O)N2CCN(c3ncccn3)CC2)ccc1Cl | 4.83% (inactive)
31 | COc1ccc2sc(-c3ccc(S(C)(=O)=O)cc3)c(-c3ccc(C(N)=O)cc3)c2c1 | 8.78% (inactive)
32 | COc1ccc2c(Cl)c(C(=O)NCc3ccco3)sc2c1 | 5.49% (inactive)
33 | O=c1[nH]c(=O)c2nc3ccccc3nc2[nH]1 | 53.3% (active)
34 | COC(=O)COc1cccc2c(=O)n(CC(=O)NCCc3ccc(OC)c(OC)c3)ccc12 | 1.07% (inactive)
35 | O=C(Cn1c[n+](CC(=O)c2ccc([N+](=O)[O-])cc2)cn1)c1ccc([N+](=O)[O-])cc1 | 41% (active) and 49.5% (inactive)
36 | NC(=O)Nc1ccc(C(=O)OCC(=O)NC2CCCc3ccccc32)cc1 (stereo not given) | 19.8% (inactive)
37 | CCCSc1ccc([C@H]2N[C@@](Cc3ccccc3)(C(=O)OC)[C@H]3C(=O)N(C)C(=O)[C@@H]23)cc1 | 8.14% (inactive)
38 | Cc1ccnc(-n2sc3ccccc3c2=O)n1 | 15.6% (inactive)
39 | C=CCC[C@H](Cc1ccc(F)cc1)C(=O)OC[C@@H](Cc1c[nH]c2ccccc12)NC(=O)[C@H](CC=C)CC(=O)N[C@H](CO)Cc1ccccc1 | 3.33% (inactive)
40 | Cc1n[nH]c(=O)c2c(NC(=O)CSc3ccccc3F)oc(C)c12 | 15.6% (inactive)
41 | CC1CCCCC1NC(=O)C1CCCN1S(=O)(=O)c1cccc2nsnc12 (stereo not given) | 73.9% (active)
42 | Cc1onc(-c2c(F)cccc2Cl)c1C(=O)OCC(=O)N1C(C)CCCC1C (stereo not given) | 17.2% (inactive)
43 | Nc1ncnc2c1ncn2[C@@H]1O[C@H](CNS(=O)(=O)c2ccc(-c3ccno3)s2)[C@@H](O)[C@H]1O | 6.23% (inactive)
44 | O=C(Cn1cc(C(F)(F)F)ccc1=O)Nc1ccc2c(c1)OCCO2 | 1.4% (inactive)

Row | Compound | inhibition
45 | O=C(NN=Cc1ccc(N2CCOCC2)cc1)c1cc2ccccc2cc1O | 8.04% (inactive)
46 | COc1ccc(C(=O)COC(=O)c2ccc([N+](=O)[O-])s2)cc1OC | 38.5% (active)
47 | COCCCNC(=O)CC1C[C@H](C(=O)N2CCCCC2)[C@@]2(CCc3ccccc3)c3[nH]c4ccccc4c3CCN2C1=O (stereo not given in full) | 2.77% (inactive)
48 | CC(=O)Nc1ccc(S(=O)(=O)NCC(=O)OCC(=O)c2ccc[nH]2)cc1 | 7.15% (inactive)
49 | CCCCNc1c(-c2cccc(Sc3ccc(OC)cc3)c2)nc2ccccn12 | 32.8% (inactive)
50 | C=CCn1c(SCC(=O)Nc2nc3ccccc3s2)nnc1-c1ccccc1O | 53% (active)
51 | Fc1ccccc1-c1cc2cc3c(cc2cn1)OCO3 | 66% (active)
52 | Cn1cccc1C(=O)OCC(=O)NCCc1ccccc1 | 5.82% (inactive)
53 | COc1ccc(C)cc1NC(=O)CSc1cccc[n+]1[O-] | -5.73% (inactive)
54 | O=C(CCN1C(=O)c2ccccc2C1=O)Nc1ccncc1 | 21.2% (inactive)
55 | O=C(NC(=S)Nc1ccc(Br)cc1F)C1CCCCC1 | 4.65% (inactive)
56 | C=CCC[C@@H](Cc1ccc(F)cc1)C(=O)OC[C@@H](C)NC(=O)[C@H](CC=C)CC(=O)N(CCO)Cc1ccccc1 | 7.32% (inactive)
57 | Cc1cc(C(=O)Cn2cnc3cc([N+](=O)[O-])ccc3c2=O)c(C)n1CC1CCCO1 (stereo not given) | 53.2% (inactive)
58 | Cc1ccc(C(=O)NNC(=O)CSc2nnc3ccccn23)cc1 | 0.4% (inactive)
59 | COCC(C)n1c(SCC(=O)NC2CCCCC2C)nc2ccccc2c1=O (stereo not given) | 39.7% (active)
60 | COc1cccc(NC(=O)CN(C)C(=O)c2ccccc2CCc2ccccc2)c1 | 67.5% (active)
61 | Cc1c(C#N)c2ncn(CC#N)c(=O)c2n1-c1ccccc1 | 16.1% (inactive)
62 | COc1ccc(C(=O)C(C)OC(=O)c2cccc(S(=O)(=O)Nc3c(C)n(C)n(-c4ccccc4)c3=O)c2)cc1 (stereo not given) | 41.2% (active)
63 | COC(=O)c1cccc(NC(=O)c2cccc(N3C(=O)CCC3=O)c2)c1 | 4.2% (inactive)
64 | CC(=O)c1cccc(NC(=O)C2CCCN(S(=O)(=O)c3cccc4nonc34)C2)c1 (stereo not given) | 24.2% (inactive)
65 | CC(=O)Nc1ccc(/C=N/NC(=O)c2cccs2)cc1 | 18.1% (inactive)
66 | Cc1ccc(S(=O)(=O)N2C3C=CC(C3)C2C(=O)O)cc1 (stereo not given) | 7.96% (inactive)

Row | Compound | inhibition
67 | COc1ccccc1N(CCOc1ccccc1)S(=O)(=O)c1ccccc1 | 26.3% (inactive)
68 | CCOC(=O)C1CCCN(C(=O)CSc2nnc3nc(C)cc(C)n23)C1 (stereo not given) | 0.28% (inactive)
69 | COc1ccc(N(C)S(=O)(=O)c2cccc3nsnc23)cc1 | 33.6% (inactive)
70 | O=c1c2cc(-c3ccccc3)sc2nc2n1N=C(c1cccs1)CS2 | 49.2% (active)
71 | C[C@H](NC(=O)c1ccccc1Cl)C(=O)OCC(=O)N1CCN(c2ccccc2)CC1 | 3.17% (inactive)
72 | C=CC[C@@H](CC(=O)NCCO)C(=O)N[C@H](C)COC(=O)[C@@H](CC=C)CC(=O)OC(C)(C)C | 5% (inactive)
73 | COc1ccccc1CNC(=O)c1ccc(Cl)c(S(=O)(=O)N2CCCC2)c1 | 16.6% (inactive)
74 | COc1cc2ccccc2cc1C(=O)Nc1ccc(NC(=O)c2cccs2)cc1 | 10.3% (inactive)
75 | CC1(C)CN(c2ccc(-c3ccnc4ncnn34)cc2)C1=O | 41.3% (active)
76 | CCC(=O)N(Cc1cc2cc(OC)ccc2[nH]c1=O)c1ccccc1C | 4.09% (inactive)
77 | COc1ccccc1C(=O)NCC(=O)OCC(=O)NNC(=O)c1ccc(Br)cc1 | 2.31% (inactive)
78 | COC(=O)C1=C(C)N(Cc2ccccc2)C(=NCCCOC(C)C)N[C@H]1c1ccccc1 | 10.8% (inactive)
79 | CCCOc1ccc(Cn2c(O)cc(=O)[nH]c2=O)cc1 | 6.66% (inactive)
80 | CC(C)N(C(=O)[C@H]1C[C@H](CC(=O)NCCC2=CCCCC2)C(=O)N2CCc3c([nH]c4cc(CCC(=O)N(C)C)ccc34)[C@]12C)C(C)C | 10.8% (inactive)
81 | COc1ccc(-c2sc3ccccc3c2-c2ccc(OCCN3CCOCC3)cc2)cc1 | -1.97% (inactive)
82 | CC(=O)C(CC(=O)N1CCCC1)C(=O)Nc1ccc(Cl)cc1 (stereo not given) | -2.02% (inactive)
83 | COc1cc(C(=O)OCc2ccc([N+](=O)[O-])cc2)cc(OC)c1OC | 14.5% (inactive)
84 | CC(C)(C)NC(=O)Cn1cnc2cc([N+](=O)[O-])ccc2c1=O | 132% (active)
85 | CCOCN(C(=O)Cn1c(C(C)O)nc2ccccc21)c1c(C)cccc1CC (stereo not given) | 24% (inactive)
